From PubChem BioAssay (NCI)
About 83,000 compounds went through this panel and 20% of them were active in at least one assay; those are over-represented in the sample as a whole.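 96-well plates, one dose, 48 hours. Percent growth reported; active if below 10.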 Active and inactive are the calls of the source.

The compounds below were run on SW-620 colon (assay: NCI-60 one-dose screen, 48 h (100 = growth as untreated, 0 = no growth, -100 = all killed)). Conditions: 10 µM.

Row | SMILES | growth
1 | O=C(N/N=C/c1ccc(Cl)cc1)c1ccccc1Nc1cccc(C(F)(F)F)c1 | 79.6% (inactive)
2 | O=C(CSc1nccc(Nc2cccc3ccccc23)n1)c1ccc(Cl)cc1 | 92.7% (inactive)
3 | O=C(CSc1nnc(-c2cccnc2SCc2ccccc2)o1)Nc1nc(Cl)cc(Cl)n1 | 103% (inactive)
4 | Nc1nc(N)c(N)c(Nc2ccc(CCO)cc2)n1 | 94% (inactive)
5 | O=C(CNc1nnc(-c2cccnc2SCc2ccccc2)s1)Nc1nc(Cl)cc(Cl)n1 | 117% (inactive)
6 | CN(C)c1ccc(/C=N/NC(=O)c2ccccc2Nc2cccc(C(F)(F)F)c2)cc1 | 93.6% (inactive)
7 | CN1C(=O)C2(Nc3cc(Cl)ccc3S2)c2cc(Cl)ccc21 (stereo not given) | 94% (inactive)
8 | CC(C)(C)OC(=O)N1CCc2c(sc3ncnc(N/N=C/c4cccc5ccccc45)c23)C1 | 27.3% (inactive)
9 | COc1cc(CNC(=O)C2CSC3(C)c4ccccc4C(=O)N23)cc(OC)c1OC (stereo not given) | 101% (inactive)
10 | c1ccc(CSc2ncccc2-c2nnc(SCCN3CCOCC3)o2)cc1 | 107% (inactive)
11 | CC[N+](CC)=c1ccc2nc3c(cc(NCc4ccccc4)c4ccccc43)oc-2c1 | -82.5% (active)
12 | N#CC1=CC2CN(Cc3ccccc3)C1C1C(=O)N(c3ccccc3)C(=O)C21 (stereo not given) | 95.2% (inactive)
13 | COc1ccc(-c2nn(-c3cccc(Cl)c3)cc2-c2nc(N)[nH]c(=O)c2C#N)cc1 | 83.2% (inactive)
14 | COc1cc2cc(Oc3ccc(NC(=O)Nc4ccc(Cl)c(C(F)(F)F)c4)cc3)c(C)nc2cc1OC | 7.51% (active)
15 | COc1cc2cc(Oc3ccc(NC(=O)Nc4ccc(Cl)c(Cl)c4)cc3)c(C)nc2cc1OC | 23.4% (inactive)
16 | COc1cc(-c2nn(-c3cccc(NC(=O)NCCNS(=O)(=O)c4ccc(Cl)cc4)c3)cc2-c2ccncc2)ccc1Cl | 18.9% (inactive)
17 | O=C(N/N=C/c1c(Cl)cccc1Cl)c1ccccc1Nc1cccc(C(F)(F)F)c1 | 96.2% (inactive)
18 | CC(=O)Nc1ccc(CC[C@H]2CCC/C=C/[C@@H]3C[C@H](O)C[C@H]3[C@H](O)/C=C/C(=O)O2)cc1 | 0.331% (active)

Row | SMILES | growth
19 | Cc1cc(Cl)ccc1Nc1nc(C(F)(F)F)ccc1C(=O)N/N=C/c1c(Cl)cccc1Cl | 6.12% (active)
20 | CCOC(=O)CC(S(=O)(=O)c1ccccc1)S(=O)(=O)c1ccccc1 | 8.23% (active)
21 | Cc1cc(Cl)ccc1Nc1nc(C(F)(F)F)ccc1C(=O)N/N=C/c1cccc(O)c1 | 27.8% (inactive)
22 | CC(C)=CCC/C(C)=C/CC/C(C)=C/CC/C=C(\C)CC/C=C(\C)CCC(=O)Nc1ccn(C2OC(CO)C(O)C2(F)F)c(=O)n1 (stereo not given) | 33.6% (inactive)
23 | COc1ccccc1/C=N\N/C(N)=N\N=C\c1ccccc1OC | 13.1% (inactive)
24 | Cc1cc(CCNC=O)c(C)c2c1sc1ccccc12 | 102% (inactive)
25 | COc1ccc(-c2nc(-c3nc4ccc(C)cc4[nH]3)cc3c2[nH]c2ccccc23)cc1 | 81.4% (inactive)
26 | Cc1ccc(/C=C2/C(=O)N(C)c3ccc(S(=O)(=O)Nc4ccc(C(C)(C)C)cc4)cc32)s1 | 96.7% (inactive)
27 | c1ccc(/C(=N\Nc2ccc3ccccc3n2)c2ccccn2)cc1 | 22.6% (inactive)
28 | NC(N)=N/N=C(\N=Nc1ccccc1)c1ccc(Cl)cc1 | 12.7% (inactive)
29 | COc1cc(NC(=O)Nc2cnc(Nc3ccc(N4CCOCC4)cc3)nc2Oc2cccc(OC)c2)cc(OC)c1 | 72.6% (inactive)
30 | COc1cc(-c2nn(-c3cccc(NC(=O)CCN4CCN(c5ccccc5)CC4)c3)cc2-c2ccncc2)ccc1Cl | 24.5% (inactive)
31 | OCC1OC(n2ccc3c(NO)ncnc32)C(O)C1O (stereo not given) | -3.1% (active)
32 | CCOC(=O)C1C(C(=O)OCC)C2C(=O)C3C(C(=O)OCC)C(C(=O)OCC)C3C(=O)C12 (stereo not given) | 111% (inactive)
33 | CCCCN(CCCC)C(=O)[C@H](CC)[C@@H]1CC[C@@H](C)[C@@H]([C@H](C)[C@@H](O)[C@@H](C)C(=O)[C@H](CC)C2O[C@]3(C=CC(=O)[C@]4(CC[C@@](C)([C@H]5CC[C@](O)(CC)[C@H](C)O5)O4)O3)[C@H](C)C[C@@H]2C)O1 (stereo not given in full) | 25.7% (inactive)
34 | COc1ccc(Cl)cc1Nc1nc(C(F)(F)F)ccc1C(=O)N/N=C/c1ccc(Cl)cc1 | 30.9% (inactive)
35 | CCCc1nc(C(C)(C)O)c(C(=O)O)n1Cc1ccc(-c2ccccc2-c2nn[nH]n2)cc1 | 98.6% (inactive)
